HP1b chromo inh – blocks HP1-beta chromodomain binding to methylated histone tails. Potency, µM (highest dose often 114 µM), most hits filed as inhibitors. AID 540317. AlphaScreen HP1-beta / biotin-H3K9me3 peptide binding. P83916. 0.56% of 390,000 active; also: nearly all actives have a fitted effect of over 70% in size
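AlphaScreen: HP1-beta (50 nM) preformed 30 min with biotin-H3(1-18)K9me3 peptide (50 nM) in PBS pH 7.4, 0.01% Tween-20. Compound added for 30 min at RT, then streptavidin donor/nickel chelate acceptor beads (10 ug/mL) for 30 min.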
JMJD2A Tudor inh – inhibitors of human JMJD2A Tudor domain | O75164 | AlphaScreen JMJD2A-Tudor / H3K4me3 peptide binding | Potency, µM (highest dose often 114 µM), most hits filed as inhibitors | 4.4% of 390,000 active; also: nearly all actives have a fitted effect of over 50% in size
Target sequence (O75164 whole entry, looked up, the tested form may be a part): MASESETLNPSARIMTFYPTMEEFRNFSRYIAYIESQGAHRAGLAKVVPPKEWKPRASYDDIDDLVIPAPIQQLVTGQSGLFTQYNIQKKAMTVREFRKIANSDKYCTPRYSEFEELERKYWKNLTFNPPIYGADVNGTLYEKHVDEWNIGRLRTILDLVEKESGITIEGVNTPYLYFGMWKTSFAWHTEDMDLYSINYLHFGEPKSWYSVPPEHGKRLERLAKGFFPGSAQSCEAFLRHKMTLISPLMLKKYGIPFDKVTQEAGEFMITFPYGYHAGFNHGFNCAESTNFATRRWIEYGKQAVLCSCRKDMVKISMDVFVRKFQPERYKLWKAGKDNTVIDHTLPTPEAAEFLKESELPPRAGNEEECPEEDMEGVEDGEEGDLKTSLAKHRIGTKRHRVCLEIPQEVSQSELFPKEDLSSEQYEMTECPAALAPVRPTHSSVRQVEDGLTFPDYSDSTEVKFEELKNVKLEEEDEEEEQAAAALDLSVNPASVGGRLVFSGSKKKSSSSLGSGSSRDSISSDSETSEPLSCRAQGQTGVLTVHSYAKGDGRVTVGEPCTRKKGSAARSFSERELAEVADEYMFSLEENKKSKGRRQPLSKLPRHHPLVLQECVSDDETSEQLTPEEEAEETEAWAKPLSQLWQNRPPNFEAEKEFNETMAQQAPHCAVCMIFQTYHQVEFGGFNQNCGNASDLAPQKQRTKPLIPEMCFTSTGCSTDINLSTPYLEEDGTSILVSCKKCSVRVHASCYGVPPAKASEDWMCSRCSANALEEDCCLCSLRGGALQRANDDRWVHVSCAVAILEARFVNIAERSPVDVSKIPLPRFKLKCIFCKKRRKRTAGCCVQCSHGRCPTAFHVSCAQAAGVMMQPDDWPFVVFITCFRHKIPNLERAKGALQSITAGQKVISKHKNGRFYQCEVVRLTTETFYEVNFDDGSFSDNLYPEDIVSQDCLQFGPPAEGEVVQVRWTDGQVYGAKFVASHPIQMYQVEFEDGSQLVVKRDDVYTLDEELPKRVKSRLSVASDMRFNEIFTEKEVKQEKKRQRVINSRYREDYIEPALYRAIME
PI5P4Ka inh – PI5P4K alpha (human) kinase inhibition; AID 652105; 1.2% of 330,000 active; P48426; PI5P4Kalpha enzyme, ADP-Glo luminescence, 60 min; stronger effect = lower value; max response, %; active = max response of -50% or lower; inconclusive = between -30% and -50%; inactive = -30% or higher; also: value at the top dose of about 77 µM
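PI5P4Kalpha ADP-Glo assay; 5 microM ATP final; 60 min RT reaction; HEPES pH 7.4/EGTA/CHAPS, 5% DMSO; controls lacking substrate or enzyme; luminescent end-point.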
PLK1 PBD inh – blocks phosphopeptide binding to human PLK1 polo-box domain | 2.8% of 360,000 active | Potency, µM, usual class: inhibitors | P53350 | AID 720504 | Plk1 PBD binding of FITC phosphopeptide, fluorescence polarization; also: series mostly up to about 57 µM; nearly all actives have a fitted effect of over 65% in size
BAZ2B inh – BAZ2B (human) inhibition. Q9UIF8. AlphaScreen BAZ2B-H3K14Ac peptide displacement. Potency, µM (highest dose often 114 µM), most hits filed as inhibitors. 4.4% of 360,000 active; also: nearly all actives have a fitted effect of over 60% in size
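Compounds, titrated to a top concentration of 110 uM, were incubated 30 min at room temperature with preformed BAZ2B/acetyl-K14 H3 peptide complex (50 nM each). Proximity signal was measured by AlphaScreen after 20 min with beads.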
G9a block – G9a (human) methyltransferase inhibition | Q96KQ7 | Potency, µM (highest dose often 102 µM), hits mostly inhibitors | 8.8% of 350,000 active | G9a H3K9 monomethylation, AlphaScreen, 2 h; also: nearly all actives have a fitted effect of over 75% in size
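Using a bead-based AlphaScreen, monomethylated H3K9 product from 2 h room-temperature reactions (G9a 20 nM, peptide 500 nM, SAM 20 uM) was detected with 0.5 ug/mL rabbit anti-H3K9me1 antibody.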
Each line names hits and unclear results; the compound was inactive in the other large screens; ! = not active in a repeat. Compounds with a hit are over-represented: about 12% of the library has one in this group of screens. Unless noted, calls follow the shape of the dose curve; as a rule, active = well fitted curve in the direction sought with a large enough effect; inconclusive = small, poorly fitted or top-dose-only effect, or another doubt; inactive = no such curve, though single readings can be large; an effect the other way counts as inactive or inconclusive.

Cc1ccc(OCC(=O)N2CCC(Cc3ccccc3)CC2)c([N+](=O)[O-])n1	G9a block 10µM
O=c1[nH]c(-c2ccccc2)c(-c2ccccc2)o1	G9a block 45µM
COc1ccc(OC)c(CC(NC(C)=O)C(=O)NC2CCN(S(=O)(=O)c3ccc(NC(C)=O)cc3)CC2)c1 (stereo unspecified)	none
COc1ccc(C(=O)NCc2nnc(SCC(=O)Nc3nnc(C)s3)o2)cc1	PLK1 PBD inh inconclusive, G9a block 35µM
Cc1nc2nc(NC(=O)c3ccco3)nn2c(C)c1Cl	none
Nc1c(-c2ccccc2)c(CSc2nc3ccccc3[nH]2)nn1-c1ccc(C(=O)O)cc1	HP1b chromo inh inconclusive, JMJD2A Tudor inh 22.4µM, PLK1 PBD inh 15µM, G9a block inconclusive
COc1ccc(-c2nnc3n2N=C(c2ccccc2OC)CS3)c(OC)c1	none (no result: HP1b chromo inh, PI5P4Ka inh, PLK1 PBD inh, BAZ2B inh, G9a block)
CCCCN(C)CCn1c(=S)[nH]c2ccc(N3CCOCC3)cc2c1=O	JMJD2A Tudor inh 28µM, G9a block inconclusive (no result: PI5P4Ka inh)
CC(=O)c1cn(C2OC(CO)C3OC(C)(C)OC32)c(=O)n(C)c1=O (stereo unspecified)	none (no result: BAZ2B inh, G9a block)
COc1ccc(-n2c(Cc3cccn3C)nnc2SCC(=O)Nc2ccccc2C)cc1	G9a block inconclusive
CCOC(=O)[C@H](CCc1ccccc1)N[C@@H](C)C(=O)N1[C@H](C(=O)O)C[C@@H]2CCC[C@@H]21	none (no result: BAZ2B inh, G9a block)
N[C@@H](Cc1c[nH]c2ccc(O)cc12)C(=O)O	JMJD2A Tudor inh inconclusive, BAZ2B inh inconclusive, G9a block 8.4µM!
COc1ccc(CCNC(=O)c2ccc(CNS(=O)(=O)c3ccc(C(C)(C)C)cc3)cc2)cc1OC	none
CN(C)c1ccc(NC(=O)CN2C(=O)c3ccccc3Sc3ccc(C(=O)N4CCCC4)cc32)cc1	JMJD2A Tudor inh inconclusive, BAZ2B inh inconclusive, G9a block 4.5µM (no result: PI5P4Ka inh, PLK1 PBD inh)
CC(NC(=O)CN1CCc2ccccc21)c1ccccc1 (stereo unspecified)	G9a block 25µM
CCN(CC)Cc1ccc(Nc2ccnc3cc(Cl)ccc23)cc1O	none (no result: HP1b chromo inh, JMJD2A Tudor inh, PI5P4Ka inh, PLK1 PBD inh, BAZ2B inh)
O=C1OC(Nc2nccs2)c2ccccc21 (stereo unspecified)	JMJD2A Tudor inh inconclusive, PLK1 PBD inh 24µM
Cc1ccc(N(CCC#N)C(=O)COC(=O)C2CCN(S(=O)(=O)c3ccc(C)c(C)c3)CC2)cc1	G9a block 45µM
c1ccc(CCNc2ccc3nncn3n2)cc1	none
O=C(CNCc1ccc(Cl)cc1)Nc1ccc2c(c1)OCCO2	HP1b chromo inh inconclusive, JMJD2A Tudor inh 17.8µM, BAZ2B inh 56.2µM, G9a block 11.2µM
O=C(NCCc1cccnc1)C1CCC(=O)N(CCc2cccc(F)c2)C1 (stereo unspecified)	none
O=C1CC(C(=O)Nc2cccc(Cl)c2)n2ncnc2N1 (stereo unspecified)	none
Cc1ccc(S(=O)(=O)N/N=C\c2cn(CC(N)=O)c3ccccc23)cc1C	BAZ2B inh inconclusive, G9a block 79µM
CC(=O)Nc1ccc(NC2=C(Cl)C(=O)c3ccccc3C2=O)cc1	none
Clc1cccc(CNc2nc(-c3cccnc3)nc3ccccc23)c1	JMJD2A Tudor inh inconclusive, BAZ2B inh inconclusive, G9a block 45µM
COc1ccc(C2C(C(=O)c3ccco3)=C(O)C(=O)N2c2nnc(C)s2)cc1 (stereo unspecified)	BAZ2B inh 50µM (no result: G9a block)
Cc1c(NC(=O)c2cccc3c(Cl)cccc23)cccc1-c1nc2ccccc2o1	none (no result: PI5P4Ka inh, PLK1 PBD inh)
CS(=O)(=O)c1ccc(C(O)C(CO)NC(=O)C(Cl)Cl)cc1 (stereo unspecified)	none (no result: HP1b chromo inh, JMJD2A Tudor inh, PI5P4Ka inh, PLK1 PBD inh, BAZ2B inh)
c1ccc(CCNCC2COc3ccccc3O2)cc1 (stereo unspecified)	none
COc1cc(/C=C2\SC(=S)NC2=O)ccc1OS(=O)(=O)c1ccccc1	BAZ2B inh 45µM, G9a block 11µM (no result: HP1b chromo inh, JMJD2A Tudor inh, PI5P4Ka inh, PLK1 PBD inh)
OC(COC(c1ccc(F)cc1)c1ccc(F)cc1)CN1CCc2ccccc2C1 (stereo unspecified)	HP1b chromo inh inconclusive, JMJD2A Tudor inh 18µM, BAZ2B inh 45µM, G9a block 4.5µM
Cc1ccc(N(CCC#N)C(=O)COC(=O)c2cc(C)oc2C)cc1	none
CN1C(=O)C(=O)/C(=C(/O)c2ccc(Br)cc2)C1c1ccc(F)cc1 (stereo unspecified)	G9a block 70.8µM
NNC(=S)NC1CCCCCCCCCCC1	JMJD2A Tudor inh inconclusive, BAZ2B inh 31.6µM (no result: G9a block)
NC(=O)C1CN(S(=O)(=O)c2ccc(Cl)cc2F)c2ccccc2O1 (stereo unspecified)	G9a block 79.4µM
COc1ccc(-c2nnc(SCC(=O)NC(=O)NCc3ccccc3)o2)cc1	G9a block 44.7µM
CCOc1ccc(C(=O)N/N=C(\c2ccccc2)c2ccccn2)cc1	BAZ2B inh 79.4µM
CC(C)c1ncc(CO)n1Cc1c(Cl)cccc1Cl	none (no result: HP1b chromo inh, JMJD2A Tudor inh, BAZ2B inh, G9a block)
COc1cccc(CNC(=O)CCS(=O)(=O)c2cc3c4c(c2)CCN4C(=O)CC3)c1	none (no result: PI5P4Ka inh, PLK1 PBD inh)
CC(C)CNC1=CC(=O)CC(c2ccco2)C1 (stereo unspecified)	BAZ2B inh inconclusive
C/C=C\C=C/C(=O)Nc1cccc(C2=NOC3(C2)C[C@@H](C(N)=O)N(C(=O)CCCCC)C3)c1 (stereo partly specified)	HP1b chromo inh inconclusive, JMJD2A Tudor inh 79µM, PI5P4Ka inh -67, PLK1 PBD inh inconclusive
CCOC(=O)C1=C(Cc2ccc(Cl)cc2)C(=O)c2ccccc2C1=O	HP1b chromo inh 20µM, JMJD2A Tudor inh 35µM, PLK1 PBD inh 4.7µM, BAZ2B inh 22µM, G9a block 2.5µM (no result: PI5P4Ka inh)
O=C(NCCc1ccc(Cl)cc1Cl)c1cccnc1	HP1b chromo inh inconclusive
CCOc1ccc(CNC(=S)Nc2ccccc2)cc1Cl	none (no result: G9a block)
COc1cc(OC)cc(-n2c(=O)c3ccccc3n(CC(=O)NCCc3ccc(OC)c(OC)c3)c2=O)c1	none (no result: PI5P4Ka inh, PLK1 PBD inh)
COc1ccc(-c2ccc(CN3C(C)C(=O)N(Cc4cn(CCC5OCCO5)nn4)CCS3(=O)=O)cc2)cc1 (stereo unspecified)	PI5P4Ka inh inconclusive, PLK1 PBD inh 42µM (no result: HP1b chromo inh, JMJD2A Tudor inh, BAZ2B inh, G9a block)
CCOC(=O)N1CCN(S(=O)(=O)c2ccc(C(=O)NNc3nc4cc(C)cc(C)c4s3)cc2)CC1	JMJD2A Tudor inh inconclusive, BAZ2B inh inconclusive, G9a block 50µM
CN(C)c1ccc(C(=S)N2CCOCC2)cc1	none (no result: PI5P4Ka inh, BAZ2B inh)
O=C(NCC(c1ccc2c(c1)OCO2)N1CCN(c2ccccc2)CC1)C(=O)Nc1ccccc1 (stereo unspecified)	none (no result: PI5P4Ka inh, PLK1 PBD inh)
